The results in this text go back to PubChem BioAssay (NCATS).

Records with an inconclusive call do not appear. A call without a number means that no potency is given here. Values without a mark were called inactive. The source made the active and inactive calls. Calls follow the shape of the dose curve; as a rule, active = well fitted curve in the direction sought with a large enough effect; inconclusive = small, poorly fitted or top-dose-only effect, or another doubt; inactive = no such curve, though single readings can be large; an effect the other way counts as inactive or inconclusive.
Also: nearly all actives have a fitted effect of over 40% in size.

In one experiment the target is Cytochrome P450 3A7 (Homo sapiens) (UniProt P24462). The experiment can be described thus: Cytochrome P450 family 3 subfamily A member 7 (CYP3A7) small molecule antagonists: luciferase biochemical qHTS assay (AID 1963596). To be noted: P450-Glo CYP3A7 enzyme luminescence, 1 h; series mostly up to 57.4 µM. Summed up: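 Luminescence read-out (relative luminescence units) after 20 min with detection reagent, which stops the reaction. Enzyme, proluciferin substrate and compound preincubated 10 min, RT; NADPH regeneration system then started 1 h reaction. Ketoconazole as positive control.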
Sequence of Cytochrome P450 3A7 (Homo sapiens) (P24462 whole entry, looked up): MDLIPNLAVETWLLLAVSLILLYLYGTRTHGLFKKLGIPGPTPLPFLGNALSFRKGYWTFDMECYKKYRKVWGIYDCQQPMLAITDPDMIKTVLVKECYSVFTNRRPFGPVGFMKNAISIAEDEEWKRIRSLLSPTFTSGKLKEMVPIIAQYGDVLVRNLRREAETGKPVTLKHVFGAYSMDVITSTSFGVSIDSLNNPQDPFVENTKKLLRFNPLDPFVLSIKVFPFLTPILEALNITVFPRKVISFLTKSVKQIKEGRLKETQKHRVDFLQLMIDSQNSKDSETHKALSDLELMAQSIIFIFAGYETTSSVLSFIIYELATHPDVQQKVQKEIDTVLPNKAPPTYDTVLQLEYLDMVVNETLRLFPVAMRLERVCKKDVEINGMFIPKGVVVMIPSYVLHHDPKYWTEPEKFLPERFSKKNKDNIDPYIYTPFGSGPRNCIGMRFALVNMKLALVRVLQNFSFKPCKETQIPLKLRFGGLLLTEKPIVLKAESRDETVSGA
A general note: Quantitative high-throughput screening tests each substance at several concentrations.
On to `Nc1nc(N)c2nc(-c3ccccc3)c(N)nc2n1`, for which the Potency entry is “inactive”. On the same count and under the same terms, as for `Oc1c(I)cc(Cl)c2cccnc12`, the entry is “inactive”; as for `Oc1c(I)cc(I)c2cccnc12`, “inactive”; as for `O=C(NCC(=O)N1CC[C@H](NC2CCC(O)(c3ccc(-c4ncccn4)cn3)CC2)C1)c1cccc(C(F)(F)F)c1` (stereo not given in full), “inactive”. As to `COc1ccc(Nc2cc(-c3cnc(N)nc3)nc(N3CCOCC3)n2)cn1`, the Potency entry is “inactive”. Same read-out and setting: as for `O=C(Nc1cccnc1)c1cc(-c2ccnc(F)c2)ccc1OCc1ccccc1`, the entry is “inactive”; as for `CCOC(=O)C(C#N)=C(c1ccccc1)c1ccccc1`, “inactive”. Take `CC(C)N=C(N)/N=C(\N)Nc1ccc(Cl)cc1`: the Potency entry was “inactive”.

On to `CC(C)NCC(O)c1ccc2ccccc2c1` (stereo not given), for which the Potency result was “inactive”.

Test system in a further experiment: not listed separately
The experiment can be described thus: Viability qHTS for spleen associated tyrosine kinase inhibitor (SYKi) naive MV4-11 cells (AID 1963823). Also: potency is read from the fitted curve at half-maximal effect. To be noted: MV4-11 AML viability, CellTiter-Glo luminescence, 72 h; series mostly up to 45 µM. Summed up:
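Read-out: CellTiter-Glo luminescence. Exposure: 72 hr, 37 C, 5% CO2, 95% humidity. Cells: MV4-11 without SYK inhibitor history, 500/well, qHTS format.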
For the compound `CC/C=C/CC1=C(CCCCCCCC(=O)O)CCC1=O`, the Potency entry is “inactive”. On to `C/C(=C\CO)CC/C=C(\C)C(=O)O[C@@H]1O[C@H](CO)[C@@H](O)[C@H](O)[C@H]1O`, for which the Potency entry was “inactive”.

For `C/C=C(/C)C(=O)OC1C2OC2C2(CO2)C2C3OC(=O)C(C)C3CCC12C` (stereo not given), the Potency entry is “inactive”.

On to `CC(C)C(NC(=O)c1ccc(O)cc1)C(=O)N1CCCC1C(=O)Nc1c(O)cccc1C(=O)O` (stereo not given), for which the Potency result is “inactive”. For the compound `C=C1/C(=C/C=C2\CCC[C@@]3(C)C2CCC3[C@H](C)/C=C/[C@@H](O)C2CC2)C[C@@H](O)C[C@@H]1O` (stereo not given in full), the Potency result is “inactive”. The same measure, in the same setting: the same measure for `O=C(Nc1cccc(Nc2nccc(Nc3cccc(C(F)(F)F)c3)n2)c1)C1CC1`: 1.84 µM (active). For `COc1cc(O[C@@H]2O[C@H](CO[C@H]3OC[C@](O)(CO)[C@H]3O)[C@@H](O)[C@H](O)[C@H]2O)cc(OC)c1O`, the Potency entry is “inactive”. With `COc1ccc(C2(O)c3c(ccc4c3OC(C)(CCC=C(C)C)C=C4)NC(=O)C2OC)cc1` (stereo not given), the Potency result is “inactive”. On to `Cc1cc(Cl)ccc1COc1ccnn1-c1cc(C(=O)O)ccn1`, for which the Potency result is “inactive”.

As for `C[C@@H]1O[C@@H](O[C@H]2[C@H](O[C@H]3[C@H](O[C@H]4CC[C@@]5(C)C(CC[C@]6(C)C5CC=C5[C@@H]7CC(C)(C(=O)O)C[C@@H](O)[C@]7(C)CC[C@]56C)[C@@]4(C)CO)O[C@H](C(=O)O)[C@@H](O)[C@@H]3O)O[C@H](CO)[C@H](O)[C@@H]2O)[C@H](O)[C@H](O)[C@H]1O` (stereo not given in full), the viability (% of control) is 58.7% [at 9.25 µM]. As to `O=C(Nc1ncc(SCCN2CCCC2)s1)C1(c2ccc(S(=O)(=O)C3CC3)cc2)CC1C1CCCCC1` (stereo not given), the Potency is 8.2 µM (active). Take `O=C(O)c1ccncc1Nc1nn(CCN2CCC(F)(F)CC2)c2ccc(F)cc12`: the Potency result was “inactive”. The same measure, in the same setting: as for `CC(CN1c2ccccc2Sc2ccccc21)N(C)C` (stereo not given), the entry is “inactive”; as for `CC(C)=CCc1ccc(Oc2c(O)cc(C)cc2CO)c(C(=O)O)c1O`, “inactive”. Turning to `C#CCN(Cc1cc2c(=O)n(C)c(CN3CCN(C)CC3)nc2cc1Cl)c1ccc(C(=O)NCc2cccnc2)cc1`, the Potency entry was “inactive”. For the compound `C=C/C=C/[C@@H]1OC[C@H](/C=C/C=C/C)[C@H]1O`, the Potency result was “inactive”.

For `C/C1=C\CC[C@]2(C)O[C@H]2C(=O)c2c(C)coc2C1`, the Potency entry was “inactive”. Turning to `CC(C)(N)c1cc(C(=O)N[C@@H]2CCc3ccc(Oc4ccnc5c4CCC(=O)N5)cc3C2)cc(C(F)(F)F)c1`, the Potency was 0.92 µM (active). Take `CC1=C(C(=O)Nc2cc(Cl)ccc2Cl)C(c2ccco2)C2=C(CCCC2=O)N1` (stereo not given): the Potency was 14.6 µM (active). Consider `C=C1CCC[C@]2(C)CC[C@@](O)(C(=C)C(=O)O)C[C@@H]12`, for which the Potency entry was “inactive”. Consider `NC(=O)Nc1cc(-c2cccc(F)c2)sc1C(=O)NC1CCCNC1` (stereo not given), for which the Potency entry is “inactive”.

Turning to `CC1(C)CCC[C@@]2(C)[C@H]1[C@H](O)C=C1COC(=O)[C@@]12O`, the Potency result is “inactive”. Still for that read-out and setting: the same measure for `O=S(=O)(c1ccc(S(=O)(=O)n2cnc3ccccc32)cc1)N1CCCCCC1`: “inactive”; for `O=S(=O)(c1ccccc1)c1cnc2c(N3CCNCC3)cccc2c1`: “inactive”.

Take `Cc1ccc2nc(NC(=O)CSc3nc4c(c(=O)n3-c3ccc(F)cc3)SCC4)sc2c1`: the Potency entry is “inactive”.

For the compound `Cc1cc(CNC(=O)c2cc(C(=O)NCc3ccc(F)c(C)c3)ncn2)ccc1F`, the Potency result was “inactive”. For `C[C@@H]1C[C@@H](O)[C@@]23CO[C@]2(CO)C[C@@H](O)CC3[C@@]12CC(c1ccoc1)OC2=O` (stereo not given in full), the Potency result was “inactive”.

As for `CC(C)C1(O)NC(=O)C(CC2(O)c3ccccc3N3C(=O)C(C)(C)NC32)n2c1nc1ccccc1c2=O` (stereo not given), the Potency result was “inactive”.

In the case of `COC1C(CO)OC(n2cnc3c(=O)[nH]cnc32)C1O` (stereo not given), the Potency result is “inactive”. As to `C=CC/C=C\C/C=C\CCCCCCCc1cccc(O)c1C(=O)O`, the Potency result was “inactive”.

For the compound `O=C(O)CC1CC(c2ccccc2)=NO1` (stereo not given), the Potency result was “inactive”.
